PubChem BioAssay AID1159580 (chemical genetic matrix, 2015)
Several values for one entry are separate records, joined by “and”; a condition that tells them apart may be missing. Equal entries are not always repeated. Out of some 5,500 compounds screened, about 2,000 (36%) were called active. About 18% were inconclusive and are not listed. No stated cut-off is given here; in the data, active means normalized growth mostly below about 0.91 (no sharp cut-off); inconclusive means no clear call, values can overlap the other calls; inactive means mostly above about 0.92. This is one part of the list.

Assay: chemical genetic growth profiling, strain panel (AID 1159580);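 further: tested at 20 µM; growth read once vehicle control cultures reached saturation at 30 °C; 1 = growth at the plate median or of vehicle wells; lower values mean less growth of the strain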
Settings: S. cerevisiae deletion strains, growth OD

Measured: normalized growth

OCC(O)C(O)C(O)C(O)C(O)CO (configuration not stated)
inactive: locus YAL021C, strain ccr4, active compounds read low 0.995 | locus YAL026C, strain drs2, active compounds read low 0.991 | locus YAL030W, strain snc1, active compounds read low 0.99 | locus YBL061C, strain skt5, active compounds read low 0.989 | locus YBR009C, strain hhf1, active compounds read low 1 | locus YBR021W, strain FUR4, active compounds read low 1.02 | locus YBR023C, strain chs3, active compounds read low 0.995 | locus YBR171W, strain sec66, active compounds read low 0.991 | locus YBR229C, strain ROT2, active compounds read low 0.96 | locus YBR231C, strain swc5, active compounds read low 0.991 | locus YBR279W, strain paf1, active compounds read low 0.991 | locus YCL011C, strain gbp2, active compounds read low 0.999 | locus YCL016C, strain dcc1, active compounds read low 0.989 | locus YCL029C, strain bik1, active compounds read low 0.974 | locus YCL061C, strain MRC1, active compounds read low 0.99 | locus YCL069W, strain vba3, active compounds read low 1 | locus YCR088W, strain abp1, active compounds read low 0.989 | locus YDL005C, strain med2, active compounds read low 1 | locus YDL035C, strain GPR1, active compounds read low 1.01 | locus YDL040C, strain nat1, active compounds read low 0.982 | locus YDL074C, strain BRE1, active compounds read low 1.05 | locus YDL101C, strain DUN1, active compounds read low 1.01 | locus YDL185W, strain tfp1, active compounds read low 0.954 | locus YDL192W, strain arf1, active compounds read low 1 | locus YDR001C, strain nth1, active compounds read low 0.99 | locus YDR069C, strain doa4, active compounds read low 0.995 | locus YDR101C, strain arx1, active compounds read low 0.974 | locus YDR137W, strain rgp1, active compounds read low 1.02 | locus YDR159W, strain sac3, active compounds read low 0.98 | locus YDR162C, strain NBP2, active compounds read low 1 | locus YDR195W, strain ref2 0.965 | locus YDR297W, strain sur2, active compounds read low 0.997 | locus YDR318W, strain mcm21, active compounds read low 0.956 | locus YDR334W, strain swr1, active compounds read low 0.987 | locus YDR335W, strain msn5, active compounds read low 0.993 | locus YDR388W, active compounds read low 0.985 | locus YDR392W, strain spt3, active compounds read low 0.99 | locus YDR502C, strain sam2, active compounds read low 1.01 | locus YEL003W, strain gim4, active compounds read low 0.994 | locus YEL037C, strain rad23, active compounds read low 0.992 | locus YEL061C, strain CIN8 (second series), active compounds read low 0.979 | locus YEL061C, strain CIN8, active compounds read low 0.993 | locus YER015W, strain faa2, active compounds read low 0.994 | locus YER016W, strain bim1, active compounds read low 0.983 | locus YER110C, active compounds read low 0.97 | locus YER111C, strain swi4, active compounds read low 0.989 | locus YER155C, strain BEM2 (second series), active compounds read low 0.989 | locus YER155C, strain BEM2, active compounds read low 1 | locus YER167W, strain BCK2, active compounds read low 0.997 | locus YFR010W, strain ubp6, active compounds read low 0.99 | locus YGL078C, strain dbp3, active compounds read low 1.01 | locus YGL086W, strain mad1, active compounds read low 1.01 | locus YGL167C, strain pmr1, active compounds read low 0.996 | locus YGL173C, strain kem1, active compounds read low 1 | locus YGL227W, strain vid30, active compounds read low 0.992 | locus YGL240W, strain doc1, active compounds read low 1 | locus YGL248W, strain PDE1, active compounds read low 1.02 | locus YGL253W, strain hxk2, active compounds read low 0.989 | locus YGR135W, strain pre9, active compounds read low 1.05 | locus YGR252W, strain gcn5, active compounds read low 1.1 | locus YHR013C, strain ard1, active compounds read low 0.981 | locus YHR027C, strain rpn1, active compounds read low 1 | locus YHR030C, strain SLT2, active compounds read low 0.998 and 0.954 | locus YHR079C, strain IRE1 (second series), active compounds read low 0.992 | locus YHR079C, strain IRE1, active compounds read low 0.973 | locus YHR094C, strain hxt1, active compounds read low 0.965 | locus YHR129C, strain ARP1, active compounds read low 1.02 | locus YHR142W, strain chs7, active compounds read low 0.995 | locus YHR200W, strain rpn10, active compounds read low 0.991 | locus YIL066C, strain RNR3, active compounds read low 0.995 | locus YIL073C, strain SPO22, active compounds read low 1.07 | locus YIL125W, strain kgd1, active compounds read low 0.967 | locus YIR030C, strain dcg1, active compounds read low 1.01 | locus YJL092W, strain hpr5, active compounds read low 0.993 | locus YJL095W, strain BCK1 (second series), active compounds read low 0.993 | locus YJL095W, strain BCK1, active compounds read low 1.09 and 0.974 | locus YJL115W, strain asf1, active compounds read low 0.982 | locus YJL129C, strain trk1, active compounds read low 1 | locus YJL134W, strain LCB3, active compounds read low 0.985 | locus YJL154C, strain vps35, active compounds read low 0.991 | locus YJL164C, strain tpk1, active compounds read low 0.994 | locus YJL166W, strain qcr8, active compounds read low 0.996 | locus YJL168C, strain set2, active compounds read low 0.984 | locus YJL187C, strain SWE1 (second series), active compounds read low 1.01 | locus YJL187C, strain SWE1, active compounds read low 1 | locus YJR043C, strain POL32, active compounds read low 1.02 | locus YJR066W, strain TOR1, active compounds read low 0.927
